Bioassay records: PubChem, Broad Institute
aSyn UTR act: Activators working through SNCA 5'UTR binding (MLPCN); hit rate 7.1% among 300,000; AID 1814; alpha-synuclein 5'UTR reporter, activators screen; activity score, % (tested at 7.5 µM), hits read low; in the data active = activity score below about -60%
A number is an active result; 0 = inactive. Not all results are given here.

SMILES	aSyn UTR act
O=C(N/N=C/c1ccc([N+](=O)[O-])o1)c1cc(-c2ccc(-c3ccccc3)cc2)nc2ccccc12	0
CCOC(=O)N/N=C/c1ccc(N(CC)CC)cc1O	-432.2
O=c1cc(-c2ccc(O)cc2)oc2ccccc12	-137.7
COc1ccccc1N(CC(=O)N/N=C/c1c(O)ccc2ccccc12)S(C)(=O)=O	0
CN(C(=O)c1ccc(-c2ccccc2)cc1)C1CCCCC1	-127.4
CCCN1C=CC(=C/C=C(\C#N)C(=O)OCC)C=C1	-157
CC(=O)c1c(C)[nH]c(C(=O)Nc2ccc(Cl)cc2)c1C	-194.9
Cc1cc[n+](C2=C([O-])c3ccccc3C(=O)/C2=N\S(=O)(=O)c2cccs2)cc1C	0
Clc1ccc(Nc2nc3cccnc3s2)cc1	-144
O=C(Oc1ccc(-c2nccc(-c3ccccn3)n2)cc1)c1cccc(C(F)(F)F)c1	-139.9
COCC(C)n1c(SCc2cc(=O)n3cc(C)ccc3n2)nc2ccccc2c1=O (configuration not stated)	0
Cc1ccc(NC(=S)/C(=C(\[O-])c2ccc(C)c([N+](=O)[O-])c2)[n+]2ccccc2)cc1C	-158
